Source: PubChem BioAssay (National Center for Advancing Translational Sciences (NCATS))
An excerpt weighted towards active compounds, which were near 8.8% of everything screened.
HT1080-NT tox = qHTS for induction of synthetic lethality in tumor cells producing 2HG: qHTS for the HT-1080-NT fibrosarcoma cell line | Potency, µM (titrated, usually from 46.1 µM), for the others: at the highest dose activity, negative = less viability, most hits filed as cytotoxic | HT-1080-NT fibrosarcoma viability, CellTiter-Glo ATP luminescence, 48 h | AID 686970, 2013 | hit rate 1.6% among 360,000;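 note: NT is the 2HG producing partner of a matched IDH1 knockdown line; potency is the fitted concentration of half-maximal effect; 0% = DMSO-treated cells and -100% = media-only wells without cells; nearly all actives have a fitted effect of over 55% in size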
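Compounds were tested in concentration-response format on HT-1080-NT cells for 48 hours at 37 degrees C. Cell viability came from CellTiter-Glo luminescence; curves were classified by r2, response magnitude and activity.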
IL1B secr inh = qHTS for Inhibitors of Inflammasome Signaling: IL-1-beta AlphaLISA Primary Screen | THP-1 LPS/ATP IL-1B secretion, AlphaLISA, 16 h; stronger effect = lower value | activity change, % at 57.5 µM | hit rate 4.7% among 360,000 | AID 743279, 2014; in the data active = activity change below about -50%; inconclusive = mostly about -30% to -49%
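Secreted IL-1B measured by AlphaLISA bead assay after 16 h compound exposure of THP-1 cells; compounds (final up to 57.5 uM) added 1 h before LPS (250 ng/mL) and ATP (1.25 mM) stimulation; lower signal means less secretion.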
KB-3-1 cytotox = qHTS assay for MDR1-selective chemotherapeutics: Primary screen using the parental adenocarcinoma cell KB-3-1. hit rate 1.4% among 400,000. KB-3-1 viability, CellTiter-Glo ATP luminescence, 72 h. AID 1347075, 2019. Potency, µM (titrated, usually from 46.1 µM), most hits filed as cytotoxic; note: potency is the fitted concentration of half-maximal effect; nearly all actives have a fitted effect of over 60% in size
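Parental KB-3-1 adenocarcinoma cells in phenol-red-free DMEM with 10% FBS were pin-treated with compounds at several concentrations, incubated 72 h at 37 °C, and viability read by CellTiter-Glo luminescence; concentration-effect curves were fitted after normalization.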
HT1080 IDH1KD tx = qHTS for induction of synthetic lethality in tumor cells producing 2HG: qHTS for the HT-1080-IDH1KD cell line; HT-1080 IDH1 knockdown viability, ATP luminescence, 48 h; Potency, µM (titrated, usually from 46.1 µM), without a hit: at the top dose activity, negative = toxicity, actives largely listed as cytotoxic; hit rate 2% among 360,000; AID 686971, 2013;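 note: potency is the fitted concentration of half-maximal effect; 0% = DMSO wells and -100% = cell-free medium wells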
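% activity derives from luminescence (CellTiter-Glo), normalised to DMSO and no-cell wells. HT-1080-IDH1KD cells, 750/well, had 48 h compound exposure at 37 °C.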
KB-V1 MDR tox = qHTS assay for MDR1-selective chemotherapeutics: Primary screen using the drug-selected MDR subline cells KB-V1. KB-V1 MDR cells viability, CellTiter-Glo, 72 h. Potency, µM (titrated, usually from 46.1 µM), hits mostly cytotoxic. hit rate 3.4% among 400,000. AID 1347076, 2019; note: potency is the fitted concentration of half-maximal effect; nearly all actives have a fitted effect of over 60% in size
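In this primary screen, KB-V1 cells overexpressing P-gp are incubated with library compounds (lowest to highest concentration) for 72 h at 37 degrees C before a luminescent ATP viability read.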
* = called active by the depositor; i = inactive; u = inconclusive; x = no result shown; ! = not active in a repeat; [ ] = remark or other dose. Unless noted, calls come from the whole dose curve; as a rule, active = well fitted curve in the direction sought with a large enough effect; inconclusive = small, poorly fitted or top-dose-only effect, or another doubt; inactive = no such curve, though single readings can be large; an effect the other way counts as inactive or inconclusive. Unless noted, % is set by controls: 0 for no effect and ±100 for the full control effect.

SMILES	HT1080-NT tox	IL1B secr inh	KB-3-1 cytotox	HT1080 IDH1KD tx	KB-V1 MDR tox
Cc1ccc(NC(=O)CN2C(=O)CC(c3ccc(C)c(C)c3)=Nc3ccccc32)cc1	x	x	i	x	i
COc1ccc([C@@H]2C[C@H]3[C@@H](CN2S(=O)(=O)c2ccccc2)C(=O)C[C@@H](c2ccc(C)cc2)N3S(=O)(=O)c2ccc(C)cc2)cc1	0.0%	7.4	i	12.2%	i
O=S(=O)(c1ccccc1)N(F)S(=O)(=O)c1ccccc1	2.5%	1.8	i	7.3%	u
CNS(=O)(=O)c1cccc(C(=O)OCC(=O)c2cc(C)n(-c3ccc4c(c3)OCO4)c2C)c1	-4.7%	9.6	u	-9.8%	u
CSc1nc(-c2ccc(C)cc2)nc(C(Cl)Cl)n1	u	20.5	7.31µM*	3.8%	18.4µM*
CC1CCc2c(nc3sc4c(c3c2N)CCCC4)C1 (configuration not stated)	u	-91.2*	i	u	u
O=C(O)CCn1c2ccccc2c2nc3ccccc3nc21	18.6%	-3.1	i	6.3%	i
C=CCn1c(SCc2ccc(Cl)cc2)nc2c1c(=O)[nH]c(=O)n2C	-27.7%	2.6	i	-3.3%	16.4µM*
Cc1c(CCOC(=O)C23CC4CC(CC(C)(C4)C2)C3)sc[n+]1Cc1ccccc1	u	-26.1	u	23.1µM*	i
COc1ccc(-n2nc3c(c2NC(=O)CCCl)CSC3)cc1	4.8%	-3.6	i	5.0%	i
Nc1ccccc1Nc1cc(-c2ccccc2)[nH]n1	u	-94.3*	i	u	u
CC(C)(C)NCc1cc(Cl)ccc1OCc1ccccc1F	-24.1%	-144.0*	i	-25.9%	i
Fc1ccc(Cc2nnc(-c3cccs3)o2)cc1	-0.4%	1.1	i	9.6%	i
COc1ccc(CNC(=O)C2(C)Cc3c(-c4cccc(C(N)=O)c4)ccnc3O2)cc1OC (configuration not stated)	-10.1%	5.5	i	-12.9%	i
O=C(NCC(NS(=O)(=O)OCC(Cl)(Cl)Cl)c1ccccc1)C(F)(F)F (configuration not stated)	-3.1%	35.6	i	-3.9%	i
Cc1cc(N/N=C/c2cccc(F)c2)nc(NCc2ccccc2)n1	20.6µM*	-71.6*	i	16.4µM*	u
COC(=O)C1=C(N)Oc2cc(N(C)C)ccc2C1c1ccccc1OC (configuration not stated)	u	-19.3	i	4.11µM*	u
O=C(Nc1ccncc1)C1C(=O)c2ccccc2N(Cc2ccccc2)C1=O (configuration not stated)	x	x	i	x	i
Cc1c(N2CCCCC2)[nH]c2ccccc12	-1.3%	-3.2	i	4.2%	i
O=C(Nc1cccnc1)c1ccc(COc2ccccc2Br)cc1	u	-66.9*	u	u	u
O=S(=O)(CCN1CCOCC1)c1ccccc1	23.9%	-6.0	i	8.5%	u
Cc1ccc(Cl)c(OCC(=O)Nc2cc(S(=O)(=O)N3CCOCC3)ccc2N2CCCC2)c1	1.4%	-58.6*	i	-0.4%	i
N#C/C(=C\c1ccc(Br)cc1)c1nc(-c2cc3cc(Br)ccc3oc2=O)cs1	x	x	i	x	u
Cc1ccc(CC(=O)NCc2ccc(Cl)cc2)cc1	20.6µM*	33.2	i	9.2µM*	u
CN1CCCN(C(=O)CC(c2ccccc2)c2ccccc2)CC1	-0.8%	-10.8	i	3.0%	i
SMILES	HT1080-NT tox	IL1B secr inh	KB-3-1 cytotox	HT1080 IDH1KD tx	KB-V1 MDR tox
CC(C)C(=O)N1CCN(c2ccccc2NC(=O)c2ccc3c(c2)OCCO3)CC1	21.2%	10.4	i	22.9%	u
Cc1[nH]c2ccccc2c1/C=N\NC(=O)c1ccccc1Cl	-12.0%	22.6	i	-1.3%	i
Fc1cccc(F)c1/C=C/c1ccc2ccccc2n1	-22.9%	-7.4	i	-21.6%	u
COC(=O)c1ccc(S(=O)(=O)N2CCc3ccccc32)cc1	u	28.6	u	9.2µM*	i
CC(C(=O)Nc1ccccc1-c1ccccc1)N1CCN(Cc2ccccc2)CC1 (configuration not stated)	-14.2%	-53.9*	i	-8.9%	i
COc1ccc(CNC(=O)COC(=O)c2cc(-c3cccs3)nc3ccccc23)cc1OC	-9.5%	-28.0	i	1.2%	i
CN(C)CCCN(C(=O)CCSc1ccccc1)c1nc2cc3c(cc2s1)OCO3	u	-104.1*	u	18.4µM*	u
Cc1cccc(C)c1C(O)c1ncc(-c2ccc(F)cc2)[nH]1 (configuration not stated)	-2.0%	-7.3	i	-0.9%	i
Cc1cc(C)n(Cc2ccc(NC(=O)c3ccc(COc4ccccc4Br)cc3)cc2)n1	u	-74.7*	16.4µM*	u	2.59µM*
CCCN(CCC)CCCNC(=O)c1cc2c(=O)n(CC)c3ccccc3c2s1	-13.9%	-63.2*	23.1µM*	-3.2%	u
COCCNC(=O)c1ccccc1NC(=O)CSc1ccc(C)cc1	0.4%	-7.1	i	13.0%	i
COc1cc(C(=O)NCC2(N(C)C)CCCCC2)ccc1OCc1ccccc1	u	-16.6	i	9.2µM*	i
C=C1C(=O)[C@]23C[C@H]1CC[C@H]2[C@]1(C)[C@@H](OC(C)=O)CC[C@@](C)(C(=O)OC)[C@H]1C[C@@H]3OC(C)=O	3.66µM*	-116.4*	u	2.59µM*	i
C[C@H](CO)N1C[C@H](C)[C@@H](CN(C)C(=O)Nc2ccc(F)cc2)Oc2ncc(-c3ccc(F)cc3)cc2C1=O	9.5%	-13.8	i	7.2%	u
CCn1c(N2CCN(CC(=O)c3c(C)n(C)c4ccc(OC)cc34)CC2)nc2c1c(=O)[nH]c(=O)n2C	14.8%	x	20.6µM*	9.2%	i
O=C(NNC(=O)c1ccccc1[N+](=O)[O-])c1csc(N2CCOCC2)n1	-0.4%	-0.1	i	-0.1%	i
Cn1c(SCc2c(F)cccc2Cl)nc2ccccc2c1=O	5.1%	-0.2	i	7.4%	i
O=C(Cc1ccc(Cl)cc1)Nc1ccc(C(=O)N2CCOCC2)cc1	-9.0%	-24.8	i	-1.1%	i
CCOC(=O)c1ccc(N=c2sc(C(=O)OC)cc(=O)n2CCCN2CCOCC2)cc1	u	-56.7*!	u	u	i
COC(=O)C[C@H]1c2cc(C(F)(F)F)ccc2S(=O)(=O)N1C(C)C	x	x	i	x	i
COC(=O)[C@]12CCCCC=C1N(Cc1ccccc1)C(=O)[C@H](CC(=O)NCc1cccc3ccccc13)C2	u	-9.6	i	u	i
